# Bioassay records (PubChem)
# This is a sample that favours compounds with a hit; in the whole collection about 2.1% have one here.
# KLF5 inh: kruppel-like factor 5 inhibition; DLD-1 KLF5 promoter-luciferase reporter, luminescence; inhibition, % at 5 µM; hit rate 0.23% among 290,000;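 active = inhibition above a per-plate limit of that plate's mean compound inhibition plus 3 SD, cut at about 60% in these data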;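 note: 0% = DMSO wells and 100% = LY294002 at 200 µM; higher means less KLF5 promoter-driven luciferase light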
# Ba/F3 V617F tox: lowers viability of Ba/F3 cells expressing EpoR and JAK2V617F. hit rate 1.1% among 220,000. AID 1446. ATP luminescence. inhibition, % at 5.6 µM;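 active = inhibition above the campaign mean plus 3 SD over all tested compounds, cut at about 24% in these data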;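 note: cytokine-independent growth of Ba/F3 cells driven by EpoR plus mutant JAK2; 0% = DMSO-treated cells and 100% = JAK inhibitor I control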
# aSyn 5UTR inh: 5' untranslated region of α-synuclein, MLPCN primary screen | inhibition, % (tested at 7.5 µM) | alpha-synuclein 5'UTR reporter, inhibitor activity | hit rate 0.82% among 300,000; in the data active = inhibition above about 60%;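 note: H4 neuroglioblastoma cells stably carrying SNCA 5'UTR luciferase fusion; 0% = DMSO wells and 100% = positive control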
# APP transl inh: APP translation inhibition; inhibition, % at 2 µM; AID 1285; hit rate 0.82% among 190,000; SH-SY5Y APP 5'UTR-luciferase reporter, luminescence;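 active = inhibition above a set limit, derived from the sample mean plus 3 SD, cut at about 45% in these data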
# IEC-6 tox: counter-screen for KLF5 inhibitors: cytotoxicity in IEC-6 cells; IEC-6 cytotoxicity, luminescence viability; inhibition, % at 5 µM; hit rate 0.78% among 290,000; AID 1825;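 note: 0% = plate median of test compound wells and 100% = cytotoxic reference compound wells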
# BaF3 tox: parental Ba/F3 viability inhibition as JAK2V617F counter-screen; CellTiter-Glo ATP luminescence; AID 1486; hit rate 1.1% among 220,000; inhibition, % at 5.6 µM;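 active = inhibition above a per-campaign cutoff, the mean inhibition of all tested compounds plus 3 SD, cut at about 27% in these data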;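 note: 0% = DMSO wells and 100% = JAK Inhibitor I control wells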
# IEC-6 tox confirm: confirmation of cytotoxic compounds in rat IEC-6 intestinal epithelial cells; shares compounds with IEC-6 tox; IEC-6 rat intestinal epithelial viability, luminescence; hit rate 63% among 1,900; AID 1907; inhibition, % at 5 µM;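 note: 0% = vehicle and 100% = reference cytotoxic drug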
# * = called active by the depositor; . = not tested or not shown. Cut-off read from the data, not from the text of the source, unless noted: active = inhibition above about 22%; inactive = the rest.
SMILES,KLF5 inh,Ba/F3 V617F tox,aSyn 5UTR inh,APP transl inh,IEC-6 tox,BaF3 tox,IEC-6 tox confirm
CN1/C(=C\C(=O)C(F)F)C(C)(C)c2ccccc21,-24,-4,7,5,-2,4,.
COc1ccc(C2=NOC(COc3ccc4c(C)cc(=O)oc4c3)C2)c(OC)c1 (stereo unspecified),49,78*,83*,73*,60*,70*,56*
CC(=O)c1ccc(Oc2ccc(C(C)=O)cc2)cc1,-50,-1,-96,-50,-1,4,.
FC(F)Sc1nc2ccccc2[nH]1,-16,-2,15,.,4,-3,.
CC1c2cc3c(cc2CCN1C(=O)c1cccc(Cl)c1)OCCCO3 (stereo unspecified),-10,.,-65,.,25*,.,8
COc1cc2c(cc1OC)CN(C(=O)/C=C/c1ccccc1[N+](=O)[O-])CC2,15,.,-52,.,24*,.,16
N#C/C(=C(/O)c1ccc(Br)s1)c1nc2ccccc2[nH]1,8,.,-53,.,34*,.,46*
Cc1occc1C(=O)N/N=C/c1ccc(-c2ccccc2)cc1,-15,.,-29,.,28*,.,31*
Cc1ccc(-c2[nH]ncc2/C=C(\C#N)C(=O)NC2CCCCC2)cc1,13,5,56,-27,22*,6,18
CCOCCCNC(=S)N(CCCN(C)C)Cc1cc2cc3c(cc2[nH]c1=O)OCCO3,16,.,-4,.,8,.,.
CCCCN(C(=O)CSCC(=O)Nc1ccc(C)cc1)c1c(N)n(Cc2ccccc2)c(=O)[nH]c1=O,.,.,15,.,.,.,.
CC(=O)N(Cc1ccc(F)cc1)c1cccc(C)c1C,-10,0,-1,-3,6,7,.
COc1ccc(N(C(=O)c2ccco2)C(C(=O)NC2CCCCC2)c2cccs2)cc1OC (stereo unspecified),-23,-2,5,-3,-1,-1,.
O=C(Cn1cnc2ccccc21)NCc1ccccc1,-7,0,-27,-27,-4,2,.
Cc1cc(C)cc(C(=O)N2CC(=O)Nc3ccccc32)c1,48,78*,110*,92*,89*,82*,57*
CCn1nc(C)cc1-c1nnc(Sc2ncc([N+](=O)[O-])s2)n1C,12,.,-14,.,102*,.,26*
CCCCn1c(=O)[nH]c(=O)c2c1nc(Cn1ncc(Cl)c(Cl)c1=O)n2CCC,50,.,-106,.,102*,.,28*
COc1cc(C(=O)Nc2ccc3c(c2)ncn3C)cc(OC)c1OC,50,.,25,.,55*,.,34*
COc1cccc(N2CCN(C(=O)c3ccc(CS(=O)c4ccc(Cl)cc4)o3)CC2)c1 (stereo unspecified),53,.,107*,.,81*,.,57*
COc1ccc(-c2cc(C(=O)O)nc3ccc4ccccc4c23)cc1OC,-22,3,-43,-1,4,7,.
CCOC(=O)C(NC(=O)Nc1ccc(Cl)cn1)(Oc1ccc(F)cc1)C(F)(F)F (stereo unspecified),-3,7,-52,-7,25*,12,-4
CN1CCN(/N=C/c2ccc(N(C)c3ccccc3)cc2)CC1,-7,5,-21,-7,1,10,.
CC1CC2(C)Oc3ccccc3CC2C(C)C1CNCCCN(C)C (stereo unspecified),4,102*,106*,1,34*,104*,100*
CCOc1ccc(C(C)=O)cc1N1C(=O)C2C3C=CC(O3)C2C1=O (stereo unspecified),-21,11,0,18,22*,28*,1
O=C(Nc1nc2ccc(S(=O)(=O)N3CCCCC3)cc2s1)C1CCCO1 (stereo unspecified),-24,-2,21,-2,-1,6,.
SMILES,KLF5 inh,Ba/F3 V617F tox,aSyn 5UTR inh,APP transl inh,IEC-6 tox,BaF3 tox,IEC-6 tox confirm
CC(C)CC(c1nnnn1Cc1ccc(F)cc1)N1CCC(C(N)=O)CC1 (stereo unspecified),-28,-5,10,29,-2,5,.
COC(=O)c1sccc1S(=O)(=O)NCc1ccc(S(N)(=O)=O)cc1,-31,.,-1,.,5,.,.
COc1ccc(NC(=O)C2CCCN2S(=O)(=O)c2cccc3cccnc23)cc1OC (stereo unspecified),-24,.,21,.,3,.,.
NC(=O)CC(NC(=O)Cc1ccc(Br)cc1)c1ccc(N2CCN(c3ccc(F)cc3)CC2)c([N+](=O)[O-])c1 (stereo unspecified),.,.,19,.,.,.,.
COc1cccc(OC)c1C(=O)Nc1ccccc1N1CCCCC1,3,.,23,.,26*,.,2
CCN(CC(=O)N1CCOCC1)S(=O)(=O)c1ccc(F)cc1,5,.,9,.,10,.,.
